Measured values published in the supplement of paper PMC10849652.
Targets with a hit are over-represented here; the source holds about 7,900 in all. About 0.6% of all pairs of compound and target were hits. A number with no mark means an inactive call.

The targets below were run with Cc1cc(SCc2sc(-c3ccc(C(F)(F)F)cc3)nc2C)ccc1OCC(=O)O (assay: log2 fold change, soluble protein after heating vs DMSO (PISA); higher = thermal stabilisation; K562 cells, 10 uM, 30 min; active = over 0.2 and 3.5 SD of the protein, either way, in both replicates (recomputed)).
How it was run: (§1)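 Aliquots of K562 cells (2×10^6 cells/mL) treated with 10 μM compound for 30 min were heated for 3 min over 48°C-58°C. After pooling and extraction in PBS with 0.5% NP-40 at 4°C, soluble protein from a 21,000xg, 90 min spin was quantified by TMTpro 16plex LC-MS/MS with channel sums equalised. Thermal stability is expressed against control samples, from duplicates, as a log2 fold change.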

Sequence of UniProt P30305 (P30305 whole entry, looked up): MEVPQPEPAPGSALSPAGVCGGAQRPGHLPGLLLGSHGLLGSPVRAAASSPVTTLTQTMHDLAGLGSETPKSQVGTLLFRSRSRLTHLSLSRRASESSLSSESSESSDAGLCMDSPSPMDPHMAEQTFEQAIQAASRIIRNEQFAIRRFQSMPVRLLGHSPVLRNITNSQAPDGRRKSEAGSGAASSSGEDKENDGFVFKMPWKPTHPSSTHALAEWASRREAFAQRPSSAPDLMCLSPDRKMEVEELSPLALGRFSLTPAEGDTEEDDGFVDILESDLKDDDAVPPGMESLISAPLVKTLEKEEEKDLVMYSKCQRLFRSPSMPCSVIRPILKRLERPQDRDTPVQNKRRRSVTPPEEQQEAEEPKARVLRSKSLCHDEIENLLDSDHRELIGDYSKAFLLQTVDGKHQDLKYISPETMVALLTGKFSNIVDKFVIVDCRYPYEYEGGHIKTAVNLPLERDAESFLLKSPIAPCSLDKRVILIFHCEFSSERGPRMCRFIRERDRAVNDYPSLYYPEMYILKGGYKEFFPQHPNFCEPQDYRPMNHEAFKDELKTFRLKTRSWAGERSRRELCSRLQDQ
Sequence of UniProt Q9UHN6 (Q9UHN6 whole entry, looked up): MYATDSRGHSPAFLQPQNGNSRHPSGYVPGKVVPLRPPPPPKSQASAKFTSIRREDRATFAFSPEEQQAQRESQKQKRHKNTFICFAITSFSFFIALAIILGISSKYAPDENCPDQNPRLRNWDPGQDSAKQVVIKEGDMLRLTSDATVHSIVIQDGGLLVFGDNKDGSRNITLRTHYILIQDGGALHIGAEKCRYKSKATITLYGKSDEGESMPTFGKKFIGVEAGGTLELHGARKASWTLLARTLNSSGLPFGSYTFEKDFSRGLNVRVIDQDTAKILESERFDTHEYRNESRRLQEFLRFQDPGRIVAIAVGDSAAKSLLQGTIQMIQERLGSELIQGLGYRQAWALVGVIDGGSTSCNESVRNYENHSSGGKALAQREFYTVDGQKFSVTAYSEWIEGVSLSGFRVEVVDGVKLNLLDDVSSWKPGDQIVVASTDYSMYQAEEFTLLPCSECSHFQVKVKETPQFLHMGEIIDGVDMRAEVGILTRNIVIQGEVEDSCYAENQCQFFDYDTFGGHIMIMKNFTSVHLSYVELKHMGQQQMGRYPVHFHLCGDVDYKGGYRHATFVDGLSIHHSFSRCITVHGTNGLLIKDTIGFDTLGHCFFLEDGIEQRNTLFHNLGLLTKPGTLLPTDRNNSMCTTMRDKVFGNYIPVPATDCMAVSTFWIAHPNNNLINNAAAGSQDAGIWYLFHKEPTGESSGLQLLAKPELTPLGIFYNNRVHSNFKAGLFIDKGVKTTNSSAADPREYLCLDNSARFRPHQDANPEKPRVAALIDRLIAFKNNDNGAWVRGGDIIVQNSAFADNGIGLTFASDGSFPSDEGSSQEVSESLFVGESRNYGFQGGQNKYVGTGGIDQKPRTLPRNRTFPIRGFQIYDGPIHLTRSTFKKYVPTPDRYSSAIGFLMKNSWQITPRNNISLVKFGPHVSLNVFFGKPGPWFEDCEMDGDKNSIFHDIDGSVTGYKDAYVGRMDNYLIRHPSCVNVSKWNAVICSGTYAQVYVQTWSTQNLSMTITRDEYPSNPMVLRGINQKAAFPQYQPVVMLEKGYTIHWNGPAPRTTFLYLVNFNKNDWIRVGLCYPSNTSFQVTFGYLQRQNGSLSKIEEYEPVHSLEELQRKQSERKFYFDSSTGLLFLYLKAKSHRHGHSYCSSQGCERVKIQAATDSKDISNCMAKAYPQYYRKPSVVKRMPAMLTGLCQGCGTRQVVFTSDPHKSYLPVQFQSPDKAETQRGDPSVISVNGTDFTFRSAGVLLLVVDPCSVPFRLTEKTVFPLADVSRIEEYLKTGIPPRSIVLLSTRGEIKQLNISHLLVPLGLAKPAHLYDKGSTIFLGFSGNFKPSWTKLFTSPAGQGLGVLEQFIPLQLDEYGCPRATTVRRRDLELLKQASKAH
Sequence of UniProt O75122 (O75122 whole entry, looked up): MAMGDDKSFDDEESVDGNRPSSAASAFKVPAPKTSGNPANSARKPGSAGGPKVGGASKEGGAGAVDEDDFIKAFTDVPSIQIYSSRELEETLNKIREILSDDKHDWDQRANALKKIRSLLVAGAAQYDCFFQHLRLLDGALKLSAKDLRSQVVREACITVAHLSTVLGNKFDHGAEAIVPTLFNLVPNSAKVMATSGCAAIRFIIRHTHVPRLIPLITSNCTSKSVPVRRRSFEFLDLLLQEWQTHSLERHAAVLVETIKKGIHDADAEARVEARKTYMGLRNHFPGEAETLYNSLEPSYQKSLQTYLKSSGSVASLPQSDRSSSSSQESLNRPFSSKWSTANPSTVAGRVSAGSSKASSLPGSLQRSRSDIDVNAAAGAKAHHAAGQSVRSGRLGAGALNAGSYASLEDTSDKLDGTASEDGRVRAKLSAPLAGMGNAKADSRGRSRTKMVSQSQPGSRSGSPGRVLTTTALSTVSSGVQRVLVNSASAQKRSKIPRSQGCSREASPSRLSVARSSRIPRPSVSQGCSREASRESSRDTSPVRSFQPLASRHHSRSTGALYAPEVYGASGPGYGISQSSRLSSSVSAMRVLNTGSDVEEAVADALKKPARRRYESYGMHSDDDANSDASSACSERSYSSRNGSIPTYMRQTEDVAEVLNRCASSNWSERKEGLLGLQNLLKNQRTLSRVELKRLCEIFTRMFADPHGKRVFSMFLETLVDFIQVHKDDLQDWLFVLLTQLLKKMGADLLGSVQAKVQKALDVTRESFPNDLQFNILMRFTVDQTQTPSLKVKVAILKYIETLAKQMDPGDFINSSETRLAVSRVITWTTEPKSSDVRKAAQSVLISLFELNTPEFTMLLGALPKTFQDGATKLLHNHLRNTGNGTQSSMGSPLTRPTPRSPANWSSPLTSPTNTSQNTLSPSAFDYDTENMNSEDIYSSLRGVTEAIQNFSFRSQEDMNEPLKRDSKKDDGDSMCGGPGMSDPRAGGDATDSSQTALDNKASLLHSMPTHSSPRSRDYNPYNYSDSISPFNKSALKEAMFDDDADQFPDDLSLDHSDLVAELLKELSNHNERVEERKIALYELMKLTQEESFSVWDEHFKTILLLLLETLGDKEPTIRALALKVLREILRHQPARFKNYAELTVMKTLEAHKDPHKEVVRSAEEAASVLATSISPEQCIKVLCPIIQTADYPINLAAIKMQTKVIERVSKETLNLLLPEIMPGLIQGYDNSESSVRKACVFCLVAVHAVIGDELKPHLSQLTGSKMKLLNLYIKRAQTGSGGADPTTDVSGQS
Sequence of UniProt Q14677 (Q14677 whole entry, looked up): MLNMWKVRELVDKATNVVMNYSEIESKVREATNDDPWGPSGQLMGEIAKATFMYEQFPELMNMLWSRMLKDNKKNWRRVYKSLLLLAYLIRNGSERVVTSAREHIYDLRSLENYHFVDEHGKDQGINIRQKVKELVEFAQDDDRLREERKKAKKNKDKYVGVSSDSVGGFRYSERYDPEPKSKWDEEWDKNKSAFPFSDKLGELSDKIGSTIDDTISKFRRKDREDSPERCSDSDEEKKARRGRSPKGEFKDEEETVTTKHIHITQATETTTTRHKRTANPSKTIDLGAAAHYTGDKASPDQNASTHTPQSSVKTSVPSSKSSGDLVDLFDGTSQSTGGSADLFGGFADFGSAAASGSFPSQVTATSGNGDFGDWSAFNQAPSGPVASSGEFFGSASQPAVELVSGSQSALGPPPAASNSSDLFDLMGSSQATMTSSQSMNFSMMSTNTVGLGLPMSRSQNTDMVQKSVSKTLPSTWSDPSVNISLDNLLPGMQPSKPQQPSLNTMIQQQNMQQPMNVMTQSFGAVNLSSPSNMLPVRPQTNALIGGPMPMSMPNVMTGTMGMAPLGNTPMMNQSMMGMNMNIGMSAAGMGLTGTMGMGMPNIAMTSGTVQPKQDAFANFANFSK
Sequence of UniProt O95628 (O95628 whole entry, looked up): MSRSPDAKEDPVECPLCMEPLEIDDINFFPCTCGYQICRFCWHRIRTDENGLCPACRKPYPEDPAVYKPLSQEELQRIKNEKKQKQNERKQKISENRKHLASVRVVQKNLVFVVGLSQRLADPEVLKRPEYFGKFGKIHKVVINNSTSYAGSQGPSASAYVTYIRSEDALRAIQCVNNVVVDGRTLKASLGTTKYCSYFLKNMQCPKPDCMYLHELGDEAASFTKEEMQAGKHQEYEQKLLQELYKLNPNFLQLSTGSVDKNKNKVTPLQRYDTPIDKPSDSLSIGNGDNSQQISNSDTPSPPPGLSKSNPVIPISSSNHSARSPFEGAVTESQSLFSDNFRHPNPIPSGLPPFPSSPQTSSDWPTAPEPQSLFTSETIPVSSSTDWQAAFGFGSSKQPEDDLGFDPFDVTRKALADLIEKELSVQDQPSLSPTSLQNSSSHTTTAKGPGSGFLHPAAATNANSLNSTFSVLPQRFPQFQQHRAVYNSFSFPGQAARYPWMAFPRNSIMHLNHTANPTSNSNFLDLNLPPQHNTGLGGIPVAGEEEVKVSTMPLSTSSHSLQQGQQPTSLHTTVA
Sequence of UniProt Q13286 (Q13286 whole entry, looked up): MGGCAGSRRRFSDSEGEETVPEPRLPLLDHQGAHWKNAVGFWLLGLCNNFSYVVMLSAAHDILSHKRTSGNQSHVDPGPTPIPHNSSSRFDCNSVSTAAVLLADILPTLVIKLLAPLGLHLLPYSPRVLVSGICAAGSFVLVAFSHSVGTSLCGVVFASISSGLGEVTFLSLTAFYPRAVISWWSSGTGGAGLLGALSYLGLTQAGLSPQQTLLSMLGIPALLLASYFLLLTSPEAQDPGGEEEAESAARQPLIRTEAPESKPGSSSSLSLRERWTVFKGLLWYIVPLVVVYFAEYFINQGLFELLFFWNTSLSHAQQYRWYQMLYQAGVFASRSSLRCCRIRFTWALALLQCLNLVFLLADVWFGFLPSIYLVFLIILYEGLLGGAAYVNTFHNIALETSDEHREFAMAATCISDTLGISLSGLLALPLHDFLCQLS
Sequence of UniProt O75956 (O75956 whole entry, looked up): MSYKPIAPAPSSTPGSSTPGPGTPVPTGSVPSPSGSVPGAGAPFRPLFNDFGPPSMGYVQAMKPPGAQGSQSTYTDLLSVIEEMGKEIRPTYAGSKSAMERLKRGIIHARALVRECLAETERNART

Target	log2 fold change
CCND3 (UniProt P30281)	0.058
CORO2A (UniProt Q92828)	0.023
CLINT1 (UniProt Q14677)	-0.155
CLCN5 isoform 2 (UniProt P51795)	-0.049
CNOT4 isoform 9 (UniProt O95628)	-0.086
CCNT2 (UniProt O60583)	0.047
CFAP47 (UniProt Q6ZTR5)	-0.302
CLN3 (UniProt Q13286)	-0.085
CCDC82 (UniProt Q8N4S0)	-0.119
CCNDBP1 (UniProt O95273)	0.043
CEBPZOS (UniProt A8MTT3)	-0.013
CEMIP2 (UniProt Q9UHN6)	-0.136
CASK (UniProt O14936)	-0.039
CLN8 (UniProt Q9UBY8)	-0.09
CA1 (UniProt E5RIF9)	-0.613
CASP7 isoform 3 (UniProt P55210)	-0.271
CKS2 (UniProt P33552)	-0.038
CRMP1 isoform 2 (UniProt Q14194)	-0.003

What follows are targets tested with Cc1ccc(-n2nc(C(C)(C)C)cc2NC(=O)Nc2ccc(OCCN3CCOCC3)c3ccccc23)cc1 [doramapimod] in the same assay as above.
How it was run: as §1

Target	log2 fold change
CLINT1 (UniProt Q14677)	0.154
CLCN5 isoform 2 (UniProt P51795)	-0.03
CARD9 (UniProt Q9H257)	0.135
CNOT4 isoform 9 (UniProt O95628)	0.274
CLASP2 (UniProt O75122)	0.132
CLN3 (UniProt Q13286)	-0.047
CCDC82 (UniProt Q8N4S0)	-0.165
CDC25B isoform 4 (UniProt P30305)	0.132
CEBPZOS (UniProt A8MTT3)	0.066
CREB3L2 (UniProt Q70SY1)	0.128
CEMIP2 (UniProt Q9UHN6)	-0.144
CASK (UniProt O14936)	0.034
CDK2AP2 (UniProt O75956)	-0.014

These targets were tested with Cc1ccc(C(=O)N(CCCN)[C@@H](c2nc3cc(Cl)ccc3c(=O)n2Cc2ccccc2)C(C)C)cc1 [ispinesib] in the same assay as above.
How it was run: as §1

Target	log2 fold change
CCND3 (UniProt P30281)	-0.116
CORO2A (UniProt Q92828)	-0.046
CFAP58 (UniProt Q5T655)	-0.165
CNRIP1 (UniProt Q96F85)	-0.147
CLCN5 isoform 2 (UniProt P51795)	-0.419 (active)
CARD9 (UniProt Q9H257)	-0.398
CNOT4 isoform 9 (UniProt O95628)	-0.102
CCNT2 (UniProt O60583)	-0.147
CLASP2 (UniProt O75122)	-0.007
CLN3 (UniProt Q13286)	-0.307
CCDC82 (UniProt Q8N4S0)	-0.026
CCNDBP1 (UniProt O95273)	-0.029
CDC25B isoform 4 (UniProt P30305)	0.019
CCDC187, A0A1W2PQX5	0.274
CEBPZOS (UniProt A8MTT3)	0.016
CREB3L2 (UniProt Q70SY1)	-0.342
CEMIP2 (UniProt Q9UHN6)	-0.148
CLN8 (UniProt Q9UBY8)	-0.15
CDK2AP2 (UniProt O75956)	-0.011
CRTC3 (UniProt Q6UUV7)	0.129

The targets below were run with Cc1ccc(NC(=O)c2ccc(CN3CC[C@H](N(C)C)C3)c(C(F)(F)F)c2)cc1Nc1nccc(-c2cncnc2)n1 [bafetinib] in the same assay as above.
How it was run: as §1

Target	log2 fold change
CCND3 (UniProt P30281)	0.07
CORO2A (UniProt Q92828)	0.021
CLINT1 (UniProt Q14677)	-0.053
CLPTM1L (UniProt G5E9Z2)	0.156
CNOT4 isoform 9 (UniProt O95628)	0.081
CLASP2 (UniProt O75122)	-0.098
CFAP47 (UniProt Q6ZTR5)	0.034
CLN3 (UniProt Q13286)	-0.099
CCDC82 (UniProt Q8N4S0)	-0.091
CCNDBP1 (UniProt O95273)	0.059
CDC25B isoform 4 (UniProt P30305)	0.081
CEBPZOS (UniProt A8MTT3)	0.066
CREB3L2 (UniProt Q70SY1)	0.01
CEMIP2 (UniProt Q9UHN6)	-0.018
CS (UniProt F8VU34)	0.044
CSNK1A1 isoform 3 (UniProt P48729)	0.224
CLN8 (UniProt Q9UBY8)	-0.209
CA1 (UniProt E5RIF9)	-0.042
CASP7 isoform 3 (UniProt P55210)	-1.01 (active)
CDK2AP2 (UniProt O75956)	0
CKS2 (UniProt P33552)	-0.021
CD68 (UniProt P34810)	-0.091
CRMP1 isoform 2 (UniProt Q14194)	-0.024
CRTC3 (UniProt Q6UUV7)	-0.018
